# Experimental data as given in PubChem BioAssay (Tox21).
# “And” between values parts separate entries of the source, which are not always exact repeats. Equal values may be shown once. Inconclusive results are not listed. A call without a number means that no potency is given here. Some structures have more than one record in an assay (separate samples or runs), and their calls can disagree. The source made the active and inactive calls. Unless noted, calls come from the whole dose curve; as a rule, active = well fitted curve in the direction sought with a large enough effect in the repeat runs; inconclusive = weak or mixed curves; inactive = no such curve, though single readings can be large; an effect the other way counts as inactive or inconclusive.
# Experiments:
# [1] = qHTS assay to test for compound auto fluorescence at 535 nm (green) in HEK293 cells (AID 720680)
# [2] = qHTS assay to test for compound auto fluorescence at 460 nm (blue) in HEK293 cell free culture (AID 720681)
# How it was run: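 Blue fluorescence (Ex 405/Em 460 nm, triamterene-equivalent) was read immediately after pin transfer of compound or DMSO into medium (DMEM, 10% FBS) without cells.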
# [3] = qHTS assay to test for compound auto fluorescence at 535 nm (green) in HEK293 cell free culture (AID 720682)
# How it was run: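 Green-label autofluorescence (485 nm excitation, 535 nm emission) measured on compound added to cell-free culture medium (DMEM, 10% FBS). Output is expressed relative to fluorescein.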
# [4] = qHTS assay to test for compound auto fluorescence at 590 nm (red) in HEK293 cell free culture (AID 720683)
# How it was run: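 Red-channel autofluorescence of compounds in culture medium (DMEM, 10% FBS), no cells, measured at 540/590 nm. Rose Bengal sodium is the reference fluorophore for equivalence.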
# [5] = qHTS assay to test for compound auto fluorescence at 590 nm (red) in HepG2 cell free culture (AID 720684)
# How it was run: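 No cells present: MEM + 10% FBS only. Compound pinned in, red label read (540/590 nm). Activity = fluorescence equivalent to Rose Bengal sodium.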
# [6] = qHTS assay to test for compound auto fluorescence at 460 nm (blue) in HepG2 cell free culture (AID 720685)
# How it was run: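 Cell-free plates of MEM plus 10% FBS received 23 nL compound or DMSO vehicle; blue-channel (405/460 nm) intensity scored against triamterene as reference fluorophore.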
# [7] = qHTS assay to test for compound auto fluorescence at 460 nm (blue) in HepG2 cells (AID 720687)
# How it was run: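 Blue-channel autofluorescence (Ex/Em 405/460 nm, triamterene-equivalent) was measured after 1 hr compound exposure at 37 C, 5% CO2. Cells were HepG2, plated overnight at 37 C in MEM plus 10% FBS.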
# [8] = target: Glucocorticoid receptor (Homo sapiens) (UniProt P04150); experiment: qHTS assay to identify small molecule agonists of the glucocorticoid receptor (GR) signaling pathway (AID 720691; active = well fitted activation curve with a large enough effect in the signal ratio in the repeat runs, not every such curve was filed as active; the % refers to the signal ratio)
# Glucocorticoid receptor (Homo sapiens), sequence (P04150 whole entry, looked up): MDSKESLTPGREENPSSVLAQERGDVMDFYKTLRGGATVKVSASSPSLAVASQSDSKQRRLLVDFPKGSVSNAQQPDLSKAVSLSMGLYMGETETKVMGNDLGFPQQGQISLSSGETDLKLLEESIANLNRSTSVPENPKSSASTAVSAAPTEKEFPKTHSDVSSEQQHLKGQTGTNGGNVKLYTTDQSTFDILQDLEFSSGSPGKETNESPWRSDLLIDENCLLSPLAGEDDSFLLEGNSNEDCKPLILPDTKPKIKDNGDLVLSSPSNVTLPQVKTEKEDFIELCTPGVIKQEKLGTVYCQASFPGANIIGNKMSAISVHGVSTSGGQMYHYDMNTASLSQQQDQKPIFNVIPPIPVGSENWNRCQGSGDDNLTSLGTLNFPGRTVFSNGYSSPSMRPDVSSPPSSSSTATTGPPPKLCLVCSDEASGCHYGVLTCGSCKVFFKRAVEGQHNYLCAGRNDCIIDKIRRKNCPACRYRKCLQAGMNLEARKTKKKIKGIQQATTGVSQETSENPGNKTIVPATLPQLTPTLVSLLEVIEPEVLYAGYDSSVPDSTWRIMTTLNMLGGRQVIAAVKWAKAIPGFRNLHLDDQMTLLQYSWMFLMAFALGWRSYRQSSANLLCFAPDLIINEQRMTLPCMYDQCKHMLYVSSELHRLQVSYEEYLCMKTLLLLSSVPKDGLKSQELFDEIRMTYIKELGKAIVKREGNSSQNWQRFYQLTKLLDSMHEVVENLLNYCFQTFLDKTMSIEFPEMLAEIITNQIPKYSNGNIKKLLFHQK
# How it was run: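 Agonist-mode qHTS in HeLa cells stably expressing a glucocorticoid-response-element beta-lactamase reporter. Fluorescence intensity read with FRET substrate (2 h, room temperature) after 18 h compound treatment at 37 C.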
# [9] = qHTS assay to identify small molecule antagonists of the glucocorticoid receptor (GR) signaling pathway - cell viability counter screen (AID 720693); note: nearly all actives have a fitted effect of over 55% in size; note: potency is the fitted concentration of half-maximal effect
# [10] = qHTS assay for identifying genotoxic compounds that show differential cytotoxicity against isogenic chicken DT40 cell lines with known DNA damage response pathways - Rad54/Ku70 mutant cell line (AID 743015); note: nearly all actives have a fitted effect of over 60% in size; note: potency is the fitted concentration of half-maximal effect
# [11] = qHTS assay to identify small molecule antagonists of the androgen receptor (AR) signaling pathway - cell viability counter screen (AID 743033; note: nearly all actives have a fitted effect of over 45% in size; note: potency is the fitted concentration of half-maximal effect)
# [12] = qHTS assay to identify small molecule antagonists of the androgen receptor (AR) signaling pathway using the MDA cell line - cell viability counter screen (AID 743041; note: nearly all actives have a fitted effect of over 45% in size)
# How it was run: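 Using the breast carcinoma line MDA-kb2 AR-luc, test chemicals were co-incubated with R1881 for 16 h; CellTiter-Fluor reagent, added at 15.5 h, provided a fluorescence measure of live cells.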
# [13] = qHTS assay for identifying genotoxic compounds that show differential cytotoxicity against isogenic chicken DT40 cell lines with known DNA damage response pathways - wild type cell line (AID 743012); note: nearly all actives have a fitted effect of over 60% in size; note: potency is the fitted concentration of half-maximal effect
# How it was run: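 Viability by ATP luminescence (CellTiter-Glo, 30 min RT) after 40 h compound treatment at 37 C/5% CO2, using 300 parental DNA repair-proficient DT40 cells per well.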
# [14] = qHTS assay for identifying genotoxic compounds that show differential cytotoxicity against isogenic chicken DT40 cell lines with known DNA damage response pathways - Rev3 mutant cell line (AID 743014); note: nearly all actives have a fitted effect of over 55% in size; note: potency is the fitted concentration of half-maximal effect
# [15] = qHTS assay to test for compound auto fluorescence at 535 nm (green) in HepG2 cell free culture (AID 720686)
# [16] = target: Glucocorticoid receptor (Homo sapiens) (UniProt P04150); experiment: qHTS assay to identify small molecule antagonists of the glucocorticoid receptor (GR) signaling pathway (AID 720692; active = well fitted inhibition curve with a large enough effect in the signal ratio in the repeat runs, not every such curve was filed as active; the % refers to the signal ratio; note: potency is the fitted concentration of half-maximal effect)
# How it was run: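 Inhibition of dexamethasone-driven (5 nM final) beta-lactamase expression was measured in GRE-reporter HeLa cells over 18 h at 37C. Fluorescence was read after 2 h with the B/G FRET substrate at room temperature.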
# [17] = target: Androgen receptor (Homo sapiens) (UniProt P10275); experiment: qHTS assay to identify small molecule antagonists of the androgen receptor (AR) signaling pathway (AID 743035; active = well fitted inhibition curve with a large enough effect in the signal ratio in the repeat runs, not every such curve was filed as active; the % refers to the signal ratio)
# Androgen receptor (Homo sapiens), sequence (P10275 whole entry, looked up): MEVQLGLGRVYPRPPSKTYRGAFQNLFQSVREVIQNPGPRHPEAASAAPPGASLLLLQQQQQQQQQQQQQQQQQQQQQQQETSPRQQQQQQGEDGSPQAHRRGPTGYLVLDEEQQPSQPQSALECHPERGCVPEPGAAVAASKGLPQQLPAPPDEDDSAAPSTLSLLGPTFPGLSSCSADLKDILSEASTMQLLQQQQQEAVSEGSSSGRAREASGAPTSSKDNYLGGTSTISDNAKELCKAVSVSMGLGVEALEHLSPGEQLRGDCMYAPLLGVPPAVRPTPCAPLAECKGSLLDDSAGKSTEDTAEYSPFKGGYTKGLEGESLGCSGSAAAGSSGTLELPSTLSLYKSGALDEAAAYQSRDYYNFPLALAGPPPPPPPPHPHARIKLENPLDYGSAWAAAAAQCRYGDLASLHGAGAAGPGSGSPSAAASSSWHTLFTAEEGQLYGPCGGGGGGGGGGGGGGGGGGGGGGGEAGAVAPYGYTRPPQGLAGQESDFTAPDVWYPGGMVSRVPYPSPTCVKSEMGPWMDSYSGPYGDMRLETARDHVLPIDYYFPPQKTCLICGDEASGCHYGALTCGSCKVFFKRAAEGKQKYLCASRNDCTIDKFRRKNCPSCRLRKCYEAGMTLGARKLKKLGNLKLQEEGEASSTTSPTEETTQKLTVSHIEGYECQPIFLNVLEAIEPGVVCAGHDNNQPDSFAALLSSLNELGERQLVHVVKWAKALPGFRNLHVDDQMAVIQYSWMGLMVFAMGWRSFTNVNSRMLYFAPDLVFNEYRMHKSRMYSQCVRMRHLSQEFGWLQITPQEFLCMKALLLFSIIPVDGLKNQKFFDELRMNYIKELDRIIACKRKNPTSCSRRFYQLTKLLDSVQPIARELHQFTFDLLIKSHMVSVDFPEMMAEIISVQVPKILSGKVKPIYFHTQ
# How it was run: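 Antagonist mode: AR-bla HEK293 cells co-treated with test compounds and agonist R1881 for 16 h at 37C, 5% CO2. Beta-lactamase activity read as FRET fluorescence after 2 h room-temperature substrate loading.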
# [18] = target: Androgen receptor (Homo sapiens) (UniProt P10275); experiment: qHTS assay to identify small molecule agonists of the androgen receptor (AR) signaling pathway (AID 743036; active = well fitted activation curve with a large enough effect in the signal ratio in the repeat runs, with a control signal flat, not every such curve was filed as active; the % refers to the signal ratio)
# How it was run: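 AR-UAS-bla HEK293 cells, plated 4 h before dosing, were treated with compound for 16 h at 37C. beta-Lactamase reporter read after 2 h with LiveBLAzer B/G FRET substrate at room temperature.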
# [19] = target: Androgen receptor (Homo sapiens) (UniProt P10275); experiment: qHTS assay to identify small molecule agonists of the androgen receptor (AR) signaling pathway using the MDA cell line (AID 743040; note: nearly all actives have a fitted effect of over 20% in size); conditions: MDA-kb2 AR-luc cells, MMTV luciferase, 16 h; activity change: at 70.3 µM (top of the series), stronger effect = higher value
# How it was run: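 Stable MMTV-luciferase reporter in MDA-kb2 cells; note the promoter carries GR as well as AR response elements. 16 h compound treatment, 37C, 0% CO2; ONE-Glo luminescence endpoint.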
# [20] = target: Androgen receptor (Homo sapiens) (UniProt P10275); experiment: qHTS assay to identify small molecule antagonists of the androgen receptor (AR) signaling pathway using the MDA cell line (AID 743042; note: nearly all actives have a fitted effect of over 55% in size)
# How it was run: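 Antagonist mode: compounds plus R1881 agonist added to MDA-kb2 AR-luc cells, incubated 16 h at 37C. Luciferase reporter luminescence quantified, with multiplexed CellTiter-Fluor readout for cell viability.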
SMILES,outcome [1],outcome [2],outcome [3],outcome [4],outcome [5],outcome [6],outcome [7],Potency [8],Potency [9],Potency [10],Potency [11],Potency [12],Potency [13],Potency [14],outcome [15],Potency [16],Potency [17],Potency [18],Potency [19],Potency [20]
CC[N+]1(CCOC(=O)C(O)(c2ccccc2)c2ccccc2)CCCCC1,inactive,inactive,inactive,inactive,inactive,inactive,inactive,inactive,inactive,inactive,inactive,inactive,,,,,,,,
O=C(O)C(O)C(O)C(=O)O (stereo not given),inactive,inactive,inactive,inactive,inactive,inactive,inactive,,inactive,inactive,inactive,inactive,inactive,inactive,,,,,,
O=C(CCl)CCl,inactive,inactive,inactive,inactive,inactive,,inactive,inactive,inactive,inactive and 686 nM (active),inactive,inactive,0.864 µM (active),0.273 µM (active),inactive,43.6 µM (active),,,,
O=C(O)C(F)(F)C(F)(F)C(F)(F)C(F)(F)C(F)(F)C(F)(F)C(F)(F)C(F)(F)F,inactive,inactive,inactive,inactive,inactive,inactive,inactive,inactive,inactive,inactive,inactive,inactive,,inactive,,inactive,,,,
CC1(C)[C@H](C(=O)O[C@H](C#N)c2cccc(Oc3ccccc3)c2)[C@@H]1C=C(Br)Br,inactive,inactive,inactive,inactive,inactive,,inactive,,inactive,,inactive,inactive,inactive,inactive and 48.6 µM (active),inactive,,inactive,inactive,inactive,inactive
CCCC(C)(COC(N)=O)COC(=O)NC(C)C (stereo not given),inactive,inactive,inactive,inactive,inactive,inactive,inactive,,inactive,,inactive,inactive,inactive,inactive,,,,,,
CCCC[P+](CC)(CCCC)CCCC (tested in a mixture with another compound),inactive,inactive,inactive,inactive,inactive,inactive,inactive,,inactive,12.3 µM (active),inactive,inactive,27.5 µM (active),17.4 µM (active),,,,,,
O=[N+]([O-])c1cc(Cl)c(Cl)cc1Cl,inactive,inactive,inactive,inactive,inactive,inactive,inactive,inactive,inactive,inactive,inactive,inactive,inactive,inactive,,inactive,,,,
CC1(C)CC(=O)CC(C)(C)N1[O],inactive,inactive,inactive,inactive,inactive,,inactive,,inactive,,inactive,inactive,inactive,inactive,inactive,,,,,
C=CC(C)(CCC=C(C)C)OC(=O)c1ccccc1N (stereo not given),inactive,inactive,inactive,inactive,inactive,inactive,inactive,inactive,,,inactive,inactive,,,,,,,,
NNCCO,inactive,inactive,inactive,inactive,inactive,,inactive,,inactive,inactive,inactive,inactive,inactive,inactive,inactive,,,,,
O=S(=O)(c1ccccc1)c1ccccc1,inactive,inactive,inactive,inactive,inactive,,inactive,,inactive,inactive,inactive,inactive,,inactive,inactive,,,,,
C[N+](C)(C)CCOC(=O)C(O)(c1ccccc1)c1ccccc1,inactive,inactive,inactive,inactive,inactive,,inactive,,inactive,,inactive,inactive,inactive,inactive,inactive,,,,,
CN(C)N,inactive,inactive,inactive,inactive,inactive,inactive,inactive,inactive,inactive,inactive,inactive,inactive,inactive,inactive,,inactive,inactive,inactive,inactive,inactive
CCC(C)(C)c1ccc(O)c(C(C)(C)CC)c1,inactive,inactive,inactive,inactive,inactive,inactive,inactive,,19.3 µM (active) and 19.5 µM (active),53.9 µM (active) and 24.3 µM (active),54.4 µM (active),,24.3 µM (active),27.3 µM (active),,,,,,
Cc1cccc(C)c1NC1=NCCCS1,inactive,inactive,inactive,inactive,inactive,,inactive,,inactive,,,inactive,,inactive,inactive,,,,,
CN(C1CCCCC1)C1CCCCC1,inactive,inactive,inactive,inactive,inactive,inactive,inactive,inactive,inactive,17.2 µM (active),inactive,inactive,,9.69 µM (active),,inactive,inactive,inactive,inactive,inactive
CCCCCCCCCCCC[N+](C)(C)CCOc1ccccc1,inactive,inactive,inactive,inactive,inactive,,inactive,,17.4 µM (active),2.66 µM (active) and 6.11 µM (active),23.9 µM (active) and 15.5 µM (active),,1.88 µM (active) and 6.11 µM (active),2.37 µM (active) and 3.86 µM (active),inactive,,,,,
O=C(N[C@H]1CN2CCC1CC2)c1ccc2c(c1)OCCO2,inactive,inactive,inactive,inactive,,inactive,inactive,inactive,inactive,inactive,inactive,inactive,inactive,inactive,inactive,inactive,inactive,inactive,inactive,inactive
OCCSSCCO,inactive,inactive,inactive,inactive,,,inactive,inactive,inactive,inactive,,inactive,inactive,inactive,inactive,inactive,,,,
C[C@H](N)[C@H](O)c1ccc(O)c(O)c1,inactive,inactive,inactive,inactive,,,inactive,,inactive,16.8 µM (active),inactive,inactive,13.3 µM (active),11.9 µM (active),inactive,,,,,
COc1cc(C[C@@H](C)N)c(OC)cc1Br,inactive,inactive,inactive,inactive,,inactive,inactive,,inactive,,inactive,inactive,70.4 µM (active),,,,,,,
C=CCOCC1CO1 (stereo not given),inactive,inactive,inactive,inactive,,inactive,inactive,inactive,inactive,inactive,inactive,inactive,inactive,inactive,,,,,,
CC(C)[C@@H](C(=O)O[C@@H](C#N)c1cccc(Oc2ccccc2)c1)c1ccc(Cl)cc1,inactive,inactive,inactive,inactive,,,inactive,,inactive,30.6 µM (active),inactive,inactive,inactive,inactive and 54.5 µM (active),,,,,,
C#C[C@]1(O)CC[C@H]2[C@@H]3CCC4=CC(=O)CCC4=C3C=C[C@@]21CC,inactive,inactive,inactive,inactive,,inactive,inactive,,,13.3 µM (active),inactive,inactive,10.6 µM (active),13.3 µM (active),inactive,0.379 µM (active),,,,
COc1ccc(C(O)(c2cncnc2)C2CC2)cc1 (stereo not given),inactive,inactive,inactive,inactive,inactive,,inactive,inactive,inactive,inactive,inactive,inactive,inactive,inactive,,inactive,,,,
